Results as given in PubChem BioAssay (NCI).
The panel holds about 83,000 compounds, 20% with a hit somewhere; the sample as a whole holds those more often.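 96-well plates, one dose, 48 hours. Percent growth reported; active if below 10.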 Active and inactive are the calls of the source.

Key:
Assay in all cases: NCI-60 one-dose screen, 48 h (100 = growth as untreated, 0 = no growth, -100 = all killed)
Conditions in all cases: 10 µM unless noted
[1] = system: RPMI-8226 leukemia
[2] = system: OVCAR-8 ovarian
[3] = system: OVCAR-5 ovarian
[4] = system: OVCAR-4 ovarian
[5] = system: SK-OV-3 ovarian
[6] = system: IGROV1 ovarian
[7] = system: OVCAR-3 ovarian
[8] = system: HS 578T breast
[9] = system: NCI/ADR-RES ovarian
[10] = system: T-47D breast
[11] = system: BT-549 breast
[12] = system: MDA-MB-435 melanoma
[13] = system: SW-620 colon
[14] = system: MCF7 breast
[15] = system: HCT-116 colon
[16] = system: HCC-2998 colon
[17] = system: KM12 colon

Measured: growth

C=C1C(=O)O[C@H]2[C@H]1CC/C(C=Nc1c(N)cc(C(F)(F)F)cc1Br)=C\CC[C@@]1(C)O[C@@H]21
inactive: [3] 42.8% | [4] 55.3% | [5] 83.1% | [16] 34.2% | [17] 30%
active: [1] -23.4% | [2] -8.6% | [6] -9.71% | [7] -91.9% | [8] 6.58% | [9] 9.14% | [10] -16.3% | [11] -22.6% | [12] 4.47% | [13] -63.1% | [14] -2.09% | [15] -80.6%

COc1ccc(C2CC(c3ccc(OC)cc3O)=NN2c2ccc(S(N)(=O)=O)cc2)cc1 (stereo unspecified)
active: [1] -32.6%
inactive: [2] 43% | [3] 83.7% | [4] 42.3% | [5] 69.2% | [6] 13.2% | [7] 47.7% | [8] 78.1% | [9] 54% | [10] 24.5% | [11] 58.2% | [13] 50.6% | [14] 13.7% | [15] 20.5% | [16] 54.4% | [17] 23.7%

N#Cc1ccc(N2Cc3cc(Cl)ccc3OC3=C2C(=O)N(Cc2ccc(F)cc2)C3=O)cc1
inactive: [5] 102% | [8] 27% | [9] 10.1% | [16] 42.2% | [17] 52.6%
active: [1] -21.8% | [2] -26.9% | [3] -1.59% | [4] -25.8% | [6] -5.53% | [7] -89% | [10] -70.3% | [11] -63.3% | [12] -48.8% | [13] -81% | [14] -19.5% | [15] -90.4%

COc1ccc2nc(-c3ccc(Cl)cc3)cc(-c3nnc(SCC(=O)Nc4ccc(/C(C)=N\O)cc4)o3)c2c1
active: [2] 0.357% | [4] -56.1% | [9] 1.11% | [13] 3.98% | [14] 7.93% | [15] 2.59%
inactive: [1] 18.4% | [3] 81.1% | [5] 87.5% | [6] 60.2% | [7] 36.8% | [8] 64.8% | [10] 41.7% | [11] 25.4% | [16] 82% | [17] 30.9%

CCCCN(CCCC)CC(CN(CC)CC)OC(=O)Nc1ccccc1 (stereo unspecified)
inactive: [1] 96.7% | [2] 106% | [3] 76.7% | [4] 77.1% | [5] 87.4% | [6] 57% | [7] 108% | [8] 113% | [9] 82.4% | [10] 92.2% | [11] 88.4% | [13] 74.1% | [14] 79.4% | [15] 56.5% | [16] 85.1% | [17] 93.9%

COc1ccc(-c2cc(-c3nnc(SCC(=O)Nc4ccc(/C(C)=N\O)cc4)n3-c3ccccc3)c3cc(OC)ccc3n2)cc1
inactive: [1] 66.7% | [2] 75.8% | [3] 102% | [4] 92.1% | [5] 79.9% | [6] 39.6% | [7] 77.4% | [8] 82.7% | [9] 71.3% | [10] 45.4% | [11] 63.7% | [12] 79.2% | [13] 82.1% | [16] 100% | [17] 61.1%

COc1ccc(-c2cc(-c3nnc(SCC(=O)Nc4ccc(C(C)=O)cc4)o3)c3ccccc3n2)cc1
active: [1] -19.8% | [2] -21% | [4] -49.6% | [6] 9.74% | [7] -20.6% | [8] -8.38% | [9] 6.03% | [10] 0.593% | [13] 5.51% | [14] -15.7% | [15] -26.9%
inactive: [3] 71.4% | [5] 17.8% | [11] 14.8% | [16] 96.5% | [17] 39.2%

CO[C@@]12C=C[C@@]34CCC(=O)N3c3ccccc3[C@@H](O1)C4C2
inactive: [1] 94.6% | [2] 97.7% | [3] 101% | [4] 109% | [5] 107% | [6] 99.1% | [7] 108% | [8] 95.3% | [9] 97.7% | [10] 96.2% | [11] 105% | [12] 104% | [13] 101% | [14] 97.9% | [15] 102% | [16] 106% | [17] 105%

O=C(Nc1nc(-c2ccccc2Cl)cs1)c1cc(-c2ccc(Br)cc2)nc2ccccc12
active: [10] 9.58%
inactive: [1] 29% | [2] 43.1% | [3] 70.6% | [4] 46.6% | [5] 31.8% | [6] 61.4% | [7] 47% | [8] 79.6% | [9] 57.2% | [11] 70.9% | [13] 57% | [14] 29.4% | [15] 43.6% | [16] 63.9% | [17] 59%

COc1cccc(NC(=O)Nc2ccc(Nc3ncnc4[nH]c(C)c(C)c34)cc2)c1
inactive: [1] 90.8% | [2] 91.7% | [3] 114% | [4] 109% | [5] 102% | [6] 115% | [7] 113% | [8] 83.9% | [9] 107% | [10] 89.8% | [11] 97.7% | [12] 102% | [13] 110% | [14] 91.1% | [15] 116% | [16] 115% | [17] 70.6%

COc1ccc2[nH]c3nc4cnccc4cc3c2c1
inactive: [1] 101% | [2] 97% | [3] 128% | [4] 101% | [5] 95.3% | [6] 89.3% | [7] 104% | [8] 110% | [9] 104% | [10] 94.6% | [11] 104% | [13] 104% | [14] 82% | [15] 97.9% | [16] 117% | [17] 93.2%

C#C[C@@]1(O)[C@@H](CO)O[C@@H](n2cc(F)c3c(N)ncnc32)[C@@H]1O
active: [1] 5.11% | [2] 9.54% | [3] 9.96% | [4] 4.75% | [5] -7.75% | [6] -17.4% | [9] 4.76% | [10] -13.8% | [11] -23.9% | [13] 1.66% | [14] 2.03% | [15] 1.44% | [16] -27.2%
inactive: [7] 10.9% | [8] 28.4% | [17] 10.2%

CCC[S@](=O)c1ccc2nc(NC(=O)OC)[nH]c2c1
inactive: [1] 96.4% | [2] 84.9% | [3] 101% | [4] 104% | [5] 74.5% | [6] 97.1% | [7] 104% | [8] 102% | [9] 106% | [10] 87.7% | [11] 97.3% | [13] 93.4% | [14] 92% | [15] 84.4% | [16] 105% | [17] 103%

COc1cc(C2=NN(c3ccccc3)C(c3cccc(Nc4ccnc5cc(C(F)(F)F)ccc45)c3)C2)cc(OC)c1OC (stereo unspecified)
inactive: [1] 65.1% | [2] 91.7% | [3] 104% | [4] 91% | [5] 94.7% | [6] 77.9% | [7] 88.1% | [8] 99% | [9] 80.9% | [10] 76.5% | [11] 114% | [13] 94.8% | [14] 80.6% | [15] 89.7% | [16] 90% | [17] 88.1%

C=C(C)[C@@H]1CC[C@]2(C(=O)NCCCO)CC[C@]3(C)[C@H](CC[C@@H]4[C@@]5(C)CCCNC(C)(C)[C@@H]5CC[C@]43C)[C@@H]12
inactive: [1] 29% | [2] 87.4% | [3] 88% | [4] 69.3% | [5] 85.5% | [6] 75.9% | [7] 79.2% | [8] 61.9% | [9] 82.7% | [10] 43.8% | [11] 78.5% | [13] 74.9% | [14] 41.5% | [15] 53.7% | [16] 74.3% | [17] 84.5%

COc1cc(/C=C/C(=O)c2ccc(NC(=O)CSc3nnc(-c4cc(OC)c(OC)c(OC)c4)n3-c3ccccc3)cc2)cc(OC)c1OC
active: [1] -13.1% | [6] 7.57% | [7] -17.8% | [11] -19.6% | [12] -36.1% | [13] -76.4% | [15] -80.6% | [16] -91.8% | [17] -6.65%
inactive: [2] 10% | [3] 61.4% | [4] 54.8% | [5] 38% | [9] 44.3% | [10] 50.3% | [14] 11.2%

O=C1CC23OC(C(O)c4ccccc4N12)C1C(c2ccccc2)=NOC13 (stereo unspecified)
inactive: [1] 28.5% | [2] 70.4% | [3] 81.2% | [4] 89.7% | [5] 79.9% | [6] 43.6% | [7] 56.7% | [9] 15.8% | [10] 52.8% | [11] 24.6% | [13] 29.2% | [14] 26.4% | [15] 21.3% | [16] 85.2% | [17] 28.9%
active: [12] -28%

NC(=O)CN1C(=O)c2ccccc2C1=O
inactive: [1] 105% | [2] 103% | [3] 102% | [4] 110% | [5] 106% | [6] 105% | [7] 106% | [9] 102% | [10] 89.9% | [11] 86.6% | [12] 106% | [13] 103% | [14] 95.3% | [15] 102% | [16] 103% | [17] 103%
